Results on 15 molecules are retold here after PubChem BioAssay (NCI).

Test in all cases: NCI-60 one-dose screen, 48 h (100 = growth as untreated, 0 = no growth, -100 = all killed)
Common to all, as to details: 10 µM

In test [1] the test system is HCT-15 colon.
In test [2] the test system is SNB-75 CNS.
Test [3] concerns SNB-19 CNS.
For test [4], the system named is U251 CNS.
Test [5] concerns PC-3 prostate.
Test [6] deals with SK-MEL-5 melanoma.
Test [7] concerns UACC-62 melanoma.
Test [8] relates to LOX IMVI melanoma.
Test [9] concerns SK-MEL-28 melanoma.
For test [10], the system named is HT29 colon.

Molecules are shown by their SMILES. Compounds without any hit were thinned out: in the full panel of roughly 83,000, 20% have a hit.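 Percent growth is the endpoint: 0 to 100 indicates growth inhibition (40 means 60% inhibition), 0 means no net growth, and negative values indicate cell death.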 Unmarked numbers belong to inactive results. Calls of active or inactive are those of the source. The calls were made as follows: active = growth percent below 10; inactive = the rest.

As to `COc1ccc(/C=c2\sc3n(c2=O)C(c2cc(OC)c(OC)c(OC)c2)C=C(c2ccc(OC)c(OC)c2)N=3)cc1OC` (stereo not given), the growth in test [1] was 90.3%; in test [2] it was 76.2%; in test [3], 89.9%; in [4] it was 98.9%; in test [5] it was 86.6%; in [6] it was 83.4%. In addition, the figures for the growth in [7], in [8] and in test [9] were 85.6%, 93.8% and 104%, respectively.

Regarding `COc1ccc(C(=O)CSc2nc(-c3cc(OC)ccc3OC)cc(-c3ccc(OC)cc3)c2C#N)cc1`, the growth in [1] is 92.1%; in [10], 92.2%; in [2] it was 90.1%; in test [3], 99.9%; in test [6], 99.1%; in test [7], 93.7%. Besides, the results for the growth in [8] and in [9] were 91.4% and 101%, respectively.

Turning to `COc1cccc(CNc2cccc3cn[nH]c23)c1O`, the growth in [10] was 99.7%; in test [2] it was 82%; in test [3], 96.5%; in [4], 92.9%; in [5] it was 84.5%; in test [6], 82.2%. Further, the growth in test [7] is 85.6%; in test [8], 90.4%; in test [9] it was 100%.

Turning to `CC(C)(O)CCl`, the growth is 102% in test [1]; 110% in test [2]; 102% in test [3]; 103% in test [4]; 102% in test [5]; 104% in test [6]. For the same molecule, the values for the growth in test [7], in [8] and in test [9] were 102%, 104% and 110%, respectively.

With `O=C(CCCNC(=O)c1nc(-c2ccccc2)n(-c2ccccc2)n1)NO`, the growth in test [1] is 104%; in test [10], 90.1%; in [2], 107%; in test [3], 98.1%; in [6], 104%; in [7], 102%. Besides, the values for the growth in test [8] and in [9] were 97.9% and 109%, respectively.

In the case of `CC(C)(C)c1ccc(S(=O)(=O)N[C@H]2CC[C@H]3[C@@H]4CCc5cc(OS(=O)(=O)O)ccc5[C@H]4CC[C@]23C)cc1`, the growth in [1] is 35.4%; in test [2], 61.6%; in test [3], 92.3%; in test [5], 27.5%; in test [6] it was 52.5%; in [7] it was 62%. The growth in [9] was 77.5%.

Take `Cc1cc(SCc2ccccc2)nc(N)n1`: the growth is 104% in [1]; 92.1% in [3]; 118% in test [4]; 111% in test [5]; 117% in test [6]; 87.5% in test [7]. Besides, the growth in [8] was 103%; in [9], 106%.

Take `CC(C)Cc1ccc([C@H](C)C(=O)O)cc1`: the growth in [1] is 97%; in test [10], 106%; in test [2] it was 79.4%; in test [3], 108%; in [6] it was 102%; in [7], 103%. Moreover, the growth in test [8] was 101%; in test [9] it was 109%.

On to `Nc1nc(N)c(N)c(Nc2ccc(CCO)cc2)n1`, for which the growth in test [1] was 115%; in test [10] it was 104%; in test [3], 124%; in test [4] it was 96.6%; in test [5], 96.8%; in test [6], 99.4%. For the same molecule, the growth in test [7] was 97.5%; in test [8], 97.2%; in test [9], 113%.

Consider `O=S(=O)(Oc1ccc(-c2ccc3sccc3c2)cc1)c1ccccc1`, for which the growth in test [10] is 88.9%; in [2], 120%; in test [3], 96.8%; in test [5], 91%; in test [6] it was 94.4%; in test [7], 74.9%. In addition, the growth in [8] was 101%; in [9] it was 97.9%.

`Nc1ncc(-c2cnn(C3CCNCC3)c2)cc1-c1nc2ccccc2o1`: the growth is -4.71% (active) in [10]; 13.2% in test [2]; 35.8% in test [3]; 13.1% in test [4]; 26.9% in [6]; -67.1% (active) in test [7]. The growth in test [8] was -80.6% (active); in test [9], -86.8% (active).

Take `CN(C)c1ncnc2c1nnn2C1OC(CO)C(O)C1O` (stereo not given): the growth in [10] was 0.427% (active); in test [2], 28.3%; in [3] it was 33.9%; in test [5] it was 21.7%; in test [6], -12.6% (active); in test [7] it was -32.9% (active). In addition, the growth is 9.03% (active) in test [8] and 12.6% in test [9].

Take `CCc1cc(Cl)c(OC)c(C(=O)NCC2CCCN2CC)c1O` (stereo not given): the growth was 89.5% in test [10]; 67.1% in [2]; 91.2% in test [3]; 83.8% in [4]; 73.7% in test [5]; 83.4% in [6]. The figures for the growth in test [7], in test [8] and in test [9] were 97%, 90.6% and 109%, respectively.

`CCN1CCN(CCC(=O)Nc2cccc(-n3cc(-c4ccncc4)c(-c4ccc(Cl)c(OC)c4)n3)c2)CC1`: the growth in test [10] is -23.4% (active); in test [2], 9.22% (active); in test [3], 39.4%; in [4], -7.85% (active); in test [5] it was 16.5%; in test [6] it was -3.03% (active). Further, the growth in [7] is -17% (active); in [8], -47.5% (active); in test [9] it was -52.3% (active).

`CCn1c(CSc2nc3ccccc3c(=O)n2CCc2ccccc2)n[nH]c1=S`: the growth in [10] was 88.2%; in [2], 107%; in [3] it was 106%; in test [5] it was 83.9%; in test [6], 82.4%; in test [7], 85.2%. Moreover, the growth was 74.2% in test [8] and 106% in test [9].
